SMN2 splice enh = SMN2 splice variant enhancement | actives 2.8% (n = 210,000) | AID 1458 | HEK293 SMN2-luciferase splicing reporter, luminescence, 30-36 h | Potency, µM (highest dose often 46.1 µM), without a hit: at the highest dose activity change, positive = activation, most hits filed as activators; also: % of control where 0% means no effect; nearly all actives have a fitted effect of over 55% in size
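HEK293 cells carry an SMN2 […]–luciferase reporter in which exon 7 inclusion puts luciferase in frame. Cells were plated 10-12 h before compound addition, then incubated 30-36 h at 37C. ONE-Glo luminescence was read; sodium butyrate at 4.5 mM final served as control.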
ELG1 DNA repair = ELG1-dependent DNA repair inhibition | AID 504467 | actives 2.3% (n = 330,000) | Potency, µM (series often up to 46.1 µM), inactives show top-dose activity change, negative = inhibition, actives largely listed as inhibitors | HEK293T ELG1-luciferase reporter, luminescence, 16 h; DNA damage induced by 5-fluorouridine; also: % is scaled to controls: 0 for no effect and ±100 for the full control effect; nearly all actives have a fitted effect of over 55% in size
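In this reporter screen, reduction of luminescence relative to DMSO vehicle indicated activity. Compounds and 5-fluorouridine were added together to 2,000 cells per well, incubated for 16 hr at 37 °C, then developed with ONE-Glo.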
Rab9 promoter act = activators of Rab9 promoter; Huh7 Rab9 promoter-luciferase reporter, luminescence, 24 h; Potency, µM (top dose mostly 9.22 µM), inactives show top-dose activation, negative = inhibition, most hits filed as activators; actives 2.8% (n = 320,000); also: % of control where 0% means no effect; nearly all actives have a fitted effect of over 60% in size
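Measured in stably transfected Huh7 cells bearing a Rab9 promoter–luciferase construct: 24 h compound treatment at 37 °C, followed by luminescence detection.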
NPC1 promoter act = activates the NPC1 promoter; Huh7 NPC1 promoter luciferase reporter, 24 h; Potency, µM (doses to about 9.22 µM), for inactives: at the highest dose activation, actives largely listed as activators; actives 2.4% (n = 320,000); AID 485313; also: % of control where 0% means no effect; nearly all actives have a fitted effect of over 60% in size
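Cells: Huh7 expressing luciferase under the NPC1 promoter, 1500/well. Seeded 2 h, compound added, incubated 24 h at 37 °C. Luciferase reagent, 10 min ambient, then luminescence.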
ELG1 genotoxic = genotoxicity induction in ELG1-luciferase HEK293T cells; HEK293T ELG1-luciferase reporter, luminescence, 16 h; Potency, µM (titrated, usually from 46 µM), without a hit: top-dose activity change, positive = activation, actives largely listed as activators; actives 1.3% (n = 330,000); AID 504466; also: % of control where 0% means no effect; nearly all actives have a fitted effect of over 60% in size
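Reporter readout depends on ELG1 protein level, which increases with genetic stress. After 16 hr compound exposure at 37 °C, luciferase activity was quantified using ONE-Glo.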
FLuc counter = inhibits or activates purified firefly luciferase, miR-21 counter-screen | P08659 | actives 6.9% (n = 360,000) | AID 588342 | purified FLuc, Km substrates, luminescence inhibition | Potency, µM (series often up to 57.5 µM), inactives show at the top dose activity change, negative = inhibition, actives largely listed as inhibitors;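 also: plate controls were vehicle for no effect and reference inhibitor for full effect; nearly all actives have a fitted effect of over 55% in size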
Target sequence (P08659 whole entry, looked up): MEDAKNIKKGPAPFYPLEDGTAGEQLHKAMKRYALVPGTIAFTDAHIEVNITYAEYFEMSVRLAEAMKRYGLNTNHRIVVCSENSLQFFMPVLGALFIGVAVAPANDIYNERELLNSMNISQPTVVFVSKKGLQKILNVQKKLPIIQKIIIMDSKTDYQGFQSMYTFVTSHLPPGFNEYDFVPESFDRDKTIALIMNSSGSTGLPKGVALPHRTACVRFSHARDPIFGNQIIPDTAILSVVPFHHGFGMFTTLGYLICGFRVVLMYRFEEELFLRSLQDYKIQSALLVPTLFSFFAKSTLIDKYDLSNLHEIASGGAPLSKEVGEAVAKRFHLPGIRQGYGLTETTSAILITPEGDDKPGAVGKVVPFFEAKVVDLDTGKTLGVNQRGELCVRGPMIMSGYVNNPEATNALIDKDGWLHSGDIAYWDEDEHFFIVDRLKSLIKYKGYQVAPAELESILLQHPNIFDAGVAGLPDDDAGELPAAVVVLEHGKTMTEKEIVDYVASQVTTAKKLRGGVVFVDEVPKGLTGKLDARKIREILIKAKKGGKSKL
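Biochemical qHTS of compounds, final roughly 60 µM downward over six points, against 10 nM purified firefly luciferase using Km concentrations of substrates (10 uM D-luciferin, 10 uM ATP) in Tris acetate pH 7.5 buffer; luminescence output.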
* hit, by the source's call; [ ] = dose if it differs, or a comment. Rows were chosen to be rich in hits. Some 9.2% of all compounds tested hit in one or more screens of this group. Calls follow the shape of the dose curve; as a rule, active = well fitted curve in the direction sought with a large enough effect; inconclusive = small, poorly fitted or top-dose-only effect, or another doubt; inactive = no such curve, though single readings can be large; an effect the other way counts as inactive or inconclusive. Potency is read from the fitted curve at half-maximal effect.

Results for O=[N+]([O-])c1cc(-c2ccc(/C=N/c3nc4ccccn4c3-c3ccco3)o2)ccc1Cl ?
SMN2 splice enh: -2%; ELG1 DNA repair: inconclusive; Rab9 promoter act: inconclusive; NPC1 promoter act: 26%; ELG1 genotoxic: inconclusive; FLuc counter: inconclusive

What do the screens show for `CC1=NN(C(N)=S)C(=O)C1N=Nc1ccc(S(N)(=O)=O)cc1` (stereo not given)?
ELG1 DNA repair: 8%; Rab9 promoter act: -3%; NPC1 promoter act: 6%; ELG1 genotoxic: -2%; FLuc counter: 19µM*

What do the screens show for `CC(=O)c1cccc(NC(=O)c2ccc3c(c2)CCCC3)c1`?
ELG1 DNA repair: inconclusive; Rab9 promoter act: 4µM*; NPC1 promoter act: 2.5µM*; ELG1 genotoxic: 14%[9.26 µM]; FLuc counter: 1.3µM*

How did O=C(Nc1ccccc1-c1nc2ccccc2s1)c1ccc(F)cc1 do in these assays?
SMN2 splice enh: -18%; FLuc counter: -1%

How did Cn1c(=O)n(C)c2cc(NS(=O)(=O)c3ccc(F)cc3)c(NCc3ccccc3)cc21 do in these assays?
SMN2 splice enh: 0.89µM*; FLuc counter: 17µM*

How did CCc1nc2nc(C)c(NS(=O)(=O)c3ccc(C)cc3)c(=O)n2[nH]1 do in these assays?
SMN2 splice enh: 3%; FLuc counter: -11%

How did Cc1cc(O)c(C(C)(C)C)cc1Sc1cc(C(C)(C)C)c(O)cc1C do in these assays?
SMN2 splice enh: -54%

How did COc1ccc(C(=O)NC2CCc3ccccc32)cc1OC1CCN(C(C)=O)CC1 (stereo not given) do in these assays?
ELG1 DNA repair: -21%; Rab9 promoter act: 0%; NPC1 promoter act: 1%; ELG1 genotoxic: -5%; FLuc counter: 2%

What do the screens show for `CC(C)CNC(=O)c1cc(-c2ccc(Cl)c(Cl)c2)on1`?
SMN2 splice enh: 19%; ELG1 DNA repair: inconclusive; Rab9 promoter act: 4.5µM*; NPC1 promoter act: inconclusive; ELG1 genotoxic: 12%; FLuc counter: -11%

How did CC(c1ccon1)N(C)C(=O)CCc1nnc(Cc2ccc(-c3ccccc3)cc2)o1 (stereo not given) do in these assays?
ELG1 DNA repair: inconclusive; Rab9 promoter act: -4%; NPC1 promoter act: -2%; ELG1 genotoxic: -8%; FLuc counter: inconclusive

Results for Cc1[nH]c2ccccc2c1/C=N/Nc1ccc([N+](=O)[O-])cc1 ?
ELG1 DNA repair: -18%; Rab9 promoter act: 0%; NPC1 promoter act: 0%; ELG1 genotoxic: -1%; FLuc counter: inconclusive

What do the screens show for `Cn1c(/C=N/NC(=O)c2ccccc2)nc2ccccc21`?
SMN2 splice enh: -17%; ELG1 DNA repair: 4%; Rab9 promoter act: 12%; NPC1 promoter act: 12%; ELG1 genotoxic: 3%; FLuc counter: -14%

How did COc1ccc(Cc2noc(-c3ccc([N+](=O)[O-])cc3)n2)cc1OC do in these assays?
ELG1 DNA repair: 18µM*; Rab9 promoter act: -10%; NPC1 promoter act: 1%; ELG1 genotoxic: -5%; FLuc counter: 0%

Results for O=C(CCc1ccccc1)N/N=C/c1cccc(O)c1 ?
ELG1 DNA repair: -9%; Rab9 promoter act: 5%; NPC1 promoter act: -2%; ELG1 genotoxic: 7%; FLuc counter: inconclusive

What do the screens show for `O=C(Nc1ccccc1Cl)C1CCN(c2nc3ccccc3[nH]2)CC1`?
FLuc counter: 0%

What do the screens show for `Cc1ccc(C2NC(=O)NC3=C2CCc2ccccc23)cc1` (stereo not given)?
SMN2 splice enh: -23%; ELG1 DNA repair: inconclusive; Rab9 promoter act: 18%; NPC1 promoter act: inconclusive; ELG1 genotoxic: inconclusive; FLuc counter: 3µM*

How did Cc1ccc(NC(=O)c2cc3c(s2)CCC3)cc1S(=O)(=O)N1CCOCC1 do in these assays?
SMN2 splice enh: -36%; ELG1 DNA repair: 23µM*; Rab9 promoter act: -4%; NPC1 promoter act: 4%; ELG1 genotoxic: -15%; FLuc counter: 13µM*

What do the screens show for `CC(NC(=O)CN1CCOCC1)c1ccc(F)cc1` (stereo not given)?
ELG1 DNA repair: inconclusive; Rab9 promoter act: 1%; NPC1 promoter act: -1%; ELG1 genotoxic: 1%; FLuc counter: 0%

Results for O=C1NC(CCc2ccccc2)C(=O)N1CCOc1ccccc1 (stereo not given) ?
SMN2 splice enh: 5%; ELG1 DNA repair: 3%; Rab9 promoter act: 25%; NPC1 promoter act: -5%; ELG1 genotoxic: -1%; FLuc counter: 5%

How did CC(=O)N1c2ccc(N=Cc3cc(Br)cc(Br)c3O)cc2CC1C (stereo not given) do in these assays?
ELG1 DNA repair: -2%; Rab9 promoter act: 1%; NPC1 promoter act: -3%; ELG1 genotoxic: 2%; FLuc counter: 9.5µM*

What do the screens show for `O=C(CCc1nnc(-c2ccc(-c3ccccc3)cc2)o1)NCCc1ccccn1`?
ELG1 DNA repair: inconclusive; Rab9 promoter act: 14%; NPC1 promoter act: 19%; ELG1 genotoxic: inconclusive; FLuc counter: 19µM*

How did CCC(=O)OCC(=O)Nc1cc([N+](=O)[O-])ccc1OC do in these assays?
SMN2 splice enh: -7%; ELG1 DNA repair: 2%; Rab9 promoter act: -1%; NPC1 promoter act: 0%; ELG1 genotoxic: -7%; FLuc counter: 0%

What do the screens show for `CC1CCC2CC1C2(C)C` (stereo not given)?
SMN2 splice enh: -2%

What do the screens show for `COc1ccc(-c2cc3ccccc3c(=O)o2)cc1`?
SMN2 splice enh: 13µM*

Results for CCOC(=O)c1c(C)n(-c2ccc(C)cc2)c2c(C(C(C)=O)C(=O)O)c(Br)c(O)c(O)c12 (stereo not given) ?
SMN2 splice enh: inconclusive; ELG1 DNA repair: -16%; Rab9 promoter act: 2%; NPC1 promoter act: 5%; ELG1 genotoxic: -1%; FLuc counter: -3%

How did CCOC(=O)C1=C(O)/C(=C\c2cc(C)n(-c3ccccc3F)c2C)N=C1C do in these assays?
SMN2 splice enh: -35%; ELG1 DNA repair: -16%; Rab9 promoter act: 11%; NPC1 promoter act: 16%; ELG1 genotoxic: -6%; FLuc counter: 0.6µM*
